Reference: PubChem BioAssay (NCI)
Compounds without any hit were thinned out: in the full panel of roughly 83,000, 20% have a hit.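 A percent growth of 40 corresponds to 60% growth inhibition; 0 means no net growth; -100 means all cells died. Active threshold: below 10.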 A number with no mark means an inactive call. Activity calls are given as the source filed them.

Assays:
Assay in all cases: NCI-60 one-dose screen, 48 h (100 = growth as untreated, 0 = no growth, -100 = all killed)
NCI-H23 lung = conditions: 10 µM unless noted
NCI-H226 lung = conditions: 10 µM unless noted
NCI-H322M lung = conditions: 10 µM unless noted
HOP-62 NSCLC = conditions: 10 µM unless noted
NCI-H460 lung = conditions: 10 µM unless noted
HOP-92 NSCLC = conditions: 10 µM
NCI-H522 lung = conditions: 10 µM unless noted
A549/ATCC NSCLC = conditions: 10 µM unless noted
786-0 renal = conditions: 10 µM unless noted
COLO 205 colon = conditions: 10 µM unless noted
DU-145 prostate = conditions: 10 µM unless noted
K-562 leukemia = conditions: 10 µM unless noted
MALME-3M melanoma = conditions: 10 µM unless noted
MDA-MB-231 breast = conditions: 10 µM unless noted
SF-268 CNS = conditions: 10 µM unless noted
SF-295 CNS = conditions: 10 µM unless noted
SF-539 CNS = conditions: 10 µM unless noted
UACC-257 melanoma = conditions: 10 µM unless noted

Compound	growth (NCI-H23 lung)	growth (NCI-H226 lung)	growth (NCI-H322M lung)	growth (HOP-62 NSCLC)	growth (NCI-H460 lung)	growth (HOP-92 NSCLC)	growth (NCI-H522 lung)	growth (A549/ATCC NSCLC)	growth (786-0 renal)	growth (COLO 205 colon)	growth (DU-145 prostate)	growth (K-562 leukemia)	growth (MALME-3M melanoma)	growth (MDA-MB-231 breast)	growth (SF-268 CNS)	growth (SF-295 CNS)	growth (SF-539 CNS)	growth (UACC-257 melanoma)
COc1c(N2CC3CCCNC3C2)c(F)cc2c(=O)c(C(=O)N/N=C/c3ccc(N(C)C)cc3)cn(C3CC3)c12 (stereo not drawn)	69.1%	98.5%	93.6%	91.9%	78.3%	69.5%	73%	88.7%	37.7%	104%	73.6%	-10% (active)	92.9%	69.1%	85.5%	95%	-8.68% (active)	106%
O=C(NNc1nc2cc(F)ccc2n2c(CO)ccc12)c1cnccn1	22.8%	16.3%	22.7%	5.67% (active)	2.22% (active)	11.9%	2.58% (active)	13.6%	17.4%	8.65% (active)	22.7%	8.85% (active)	10.5%	35.9%	20.3%	3.48% (active)	3.67% (active)	-1.53% (active)
COc1cc(/C=C2\C(=O)Nc3cc(Cl)ccc32)ccc1OCc1ccc(F)cc1	101%	91.2%	98.2%	95.9%	99%	89.2%	92.9%	110%	108%	110%	104%	97.7%	92.7%	92.1%	101%	97.1%	95%	109%
COc1ccc2c(c1)c(CC(=O)[Se]CC(=O)O)c(C)n2C(=O)c1ccc(Cl)cc1	78.9%	100%	46.8%	29.3%	5.72% (active)	93.7%	100%	21.6%	106%	129%	85%	95.8%	112%	54.1%	64.1%	11.1%	66.8%	110%
CC(Nc1c(C#N)cnc2ccc(-c3cnc(N)nc3)cc12)c1ccccc1 (stereo not drawn)	13.1%	18.4%	6.93% (active)	10.6%	13.1%	-17.3% (active)	7.27% (active)	11.6%	12.2%	24%	17.3%	22.5%	0.078% (active)	19.1%	13.4%	-17% (active)	2.6% (active)	34.1%
O=C1Nc2ccccc2/C1=C/c1ccc(COCC2CO2)n1-c1ccc(O)cc1 (stereo not drawn)	100%	109%	107%	105%	113%	124%	93.5%	104%	103%	116%	111%	107%	62.9%	94.9%	98.7%	109%	96.8%	102%
CCCCCc1ccc(S(=O)(=O)Nc2cccc(-c3csc(NC(=O)CCCCCN4CCN(C)CC4)n3)c2)cc1	75.7%	88.2%	84.1%	79.4%	-29.6% (active)	29.8%	64.3%	54.4%	44.4%	-34.3% (active)	63.5%	-35.7% (active)	-67.4% (active)	42.9%	67.5%	85.8%	63%	0.162% (active)
O=C(NCc1ncc[nH]1)c1ccc(-c2nc3ccc4[nH]ncc4c3c3c2CCCC3)cc1	14.4%	36%	21.4%	17.8%	8.85% (active)	-7.23% (active)	-65% (active)	48.2%	25.4%	-10.4% (active)	21.6%	14.7%	-14.7% (active)	10% (active)	3.81% (active)	31.5%	-2.48% (active)	27%
Cc1ccc(NC(=S)NNC(=S)Nc2ccc(C)cc2)cc1	95.2%	103%	96.7%	97.8%	112%	93.1%	93.4%	105%	89.6%	115%	106%	96.6%	103%	106%	108%	102%	110%	117%
CS(=O)(=O)Nc1cc(-c2ccc3ncc(C#N)c(N[C@H](CO)c4ccccc4)c3c2)cnc1Cl	45.2%	56.2%	78.3%	46.8%	74.3%	-2.14% (active)	25.7%	83.5%	54.8%	57%	62.4%	41.4%	29.8%	43%	28.4%	57%	43.7%	59.7%
CN1CCN(Cc2ccc(NC(=O)c3cncc(C#Cc4cnc5ccc(OCC6(C)COC6)nn45)c3)cc2C(F)(F)F)CC1	-76.2% (active)	-62.4% (active)	-81.2% (active)	-69.4% (active)	-77.5% (active)	-70.6% (active)	-28.3% (active)	-43.8% (active)	-55.4% (active)	-58.5% (active)	-85.3% (active)	4.99% (active)	-79.8% (active)	-74.1% (active)	-62.2% (active)	-97.1% (active)	-88.6% (active)	-70.6% (active)
Cn1ccnc1C(=O)/C=C/c1ccc(NC(=O)c2ccc(F)cc2)cc1	13.4%	45.3%	46.3%	64.5%	-19.7% (active)	47.2%	17.4%	34.8%	22.1%	75.4%	9.78% (active)	15%	87.8%	22.1%	21.8%	52.5%	-3.29% (active)	84.2%
CCCCCc1ccc(S(=O)(=O)Nc2cccc(-c3csc(NC(=O)CCCCCN4CCN(CCO)CC4)n3)c2)cc1	81.1%	92.7%	87.5%	85.1%	23.9%	62.7%	77.2%	74.5%	68.3%	72.8%	83%	-21.3% (active)	29.8%	75.7%	83.2%	91.5%	67.3%	86.7%
CS(=O)(=O)Nc1cc(-c2ccc3ncc(C#N)c(NCc4ccccc4F)c3c2)cnc1Cl	1.49% (active)	14.6%	12.9%	0.205% (active)	5.08% (active)	-10.9% (active)	14.1%	7.89% (active)	11.4%	-24.7% (active)	19%	13.2%	-35.6% (active)	5.59% (active)	7.96% (active)	-21.7% (active)	-11.5% (active)	2.07% (active)
COc1ccc([C@H]2c3[nH]c4ccccc4c3C[C@H]3C(=O)N(C4CCN(Cc5c(Cl)cccc5Cl)CC4)CC(=O)N23)c(OC)c1	98%	92.9%	94.5%	93.2%	99.1%	79.4%	87.2%	91.1%	101%	109%	110%	92.7%	90.6%	93%	85.6%	106%	101%	116%
CCCCCc1ccc(S(=O)(=O)Nc2cccc(-c3csc(NC(=O)CNCCN(C)C)n3)c2)cc1	94.6%	87.5%	90.4%	98.8%	51.9%	53%	91%	84.8%	61.6%	74.6%	84.8%	9.48% (active)	74%	93.5%	78.6%	95.5%	91.1%	96.1%
